# Test results reported in PubChem BioAssay (NCATS).
# “And” between values parts separate entries of the source, which are not always exact repeats. Equal entries are not always repeated. A number with no mark means an inactive call. Records with an inconclusive call do not appear. The source made the active and inactive calls. Unless noted, calls follow the shape of the dose curve; as a rule, active = well fitted curve in either direction with a large enough effect (not every such curve was filed as active); inconclusive = small, poorly fitted or top-dose-only effect, or another doubt; inactive = flat fitted curve, though single readings scatter.
# Biological target: Lysosomal acid glucosylceramidase (Homo sapiens) (UniProt P04062)
# Assay: Glucocerebrosidase-p2 (AID 348; in the data active = potency below about 10 µM; also: potency is read from the fitted curve at half-maximal effect)
# Conditions: purified GBA, blue fluorogenic substrate, 40 min
# Summary of the method: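 Normal human glucocerebrosidase (0.2 nM) with blue fluorogenic substrate (80 uM final) in citrate/phosphate pH 5.9 with 10mM sodium taurocholate, 0.01% tween-20; 40 min RT, NaOH/glycine stop; fluorescence Ex 365/Em 440; AC50 from a titration from 0.6 nM upwards.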
# Lysosomal acid glucosylceramidase (Homo sapiens), sequence (P04062 whole entry, looked up): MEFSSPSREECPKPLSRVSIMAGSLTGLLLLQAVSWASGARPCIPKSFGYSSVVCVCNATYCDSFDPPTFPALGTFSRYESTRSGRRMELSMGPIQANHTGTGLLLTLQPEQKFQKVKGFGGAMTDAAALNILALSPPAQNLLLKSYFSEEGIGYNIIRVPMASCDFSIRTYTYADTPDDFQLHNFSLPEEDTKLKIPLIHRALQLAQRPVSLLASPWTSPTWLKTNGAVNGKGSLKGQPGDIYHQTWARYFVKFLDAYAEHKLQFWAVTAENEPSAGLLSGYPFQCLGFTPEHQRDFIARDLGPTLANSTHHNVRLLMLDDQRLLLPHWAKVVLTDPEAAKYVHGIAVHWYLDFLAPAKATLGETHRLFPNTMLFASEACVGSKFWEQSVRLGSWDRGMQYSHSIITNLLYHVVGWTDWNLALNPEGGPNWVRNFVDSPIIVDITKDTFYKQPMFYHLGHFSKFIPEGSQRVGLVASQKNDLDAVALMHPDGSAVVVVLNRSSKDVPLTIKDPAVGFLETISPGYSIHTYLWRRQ
row,SMILES,Potency
1,Oc1ccc(Cl)cc1Sc1cc(Cl)ccc1O,> 11.4 µM
2,OC(CCN1CCCCC1)(c1ccccc1)c1ccccc1,> 11.4 µM
3,Cc1cc(N)c2cc(NC(=O)Nc3ccc4nc(C)cc(N)c4c3)ccc2n1,> 11.4 µM
4,CN(C)CC/C=C1\c2ccccc2Sc2ccc(Cl)cc21,> 11.4 µM

# Test system: not listed separately
# Assay: AP1 Signaling Pathway (AID 357);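 also: ME-180 reporter cells stimulated with EGF at its EC50 level; % is scaled to controls: 0 for no effect and ±100 for the full control effect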
# Conditions: ME-180 AP-1-bla reporter, EGF-induced, beta-lactamase ratio, 5 h; at 7.69 µM (top of the series)
# Summary of the method: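 Beta-lactamase reporter under AP-1 response element, ME-180 background. Stimulus: EC50 EGF. Compound exposure 5 h, 37 °C. Detection: CCF4, 2.5 h RT, 460/530 nm. Values: AC50 from titration.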
row,SMILES,"activity change, negative = inhibition"
1,Oc1ccc(Cl)cc1Sc1cc(Cl)ccc1O,-7.34%
2,OC(CCN1CCCCC1)(c1ccccc1)c1ccccc1,-3.31%
3,Cc1cc(N)c2cc(NC(=O)Nc3ccc4nc(C)cc(N)c4c3)ccc2n1,14%
4,CNCCC=C1c2ccccc2CCc2ccccc21,-6.8%
5,CN(C)CC/C=C1\c2ccccc2Sc2ccc(Cl)cc21,20.4%

# Same assay, conditions: ME-180 AP-1-bla reporter, EGF-induced, beta-lactamase ratio, 5 h; at 17.2 µM (top of the series)
row,SMILES,"activity change, negative = inhibition"
1,C[C@H]1[C@H](NC(=O)/C(=N/OC(C)(C)C(=O)O)c2csc(N)n2)C(=O)N1S(=O)(=O)O (stereo in doubt),1.44%
2,C[C@@H](CN(C)C)CN1c2ccccc2Sc2ccccc21,82.2% [activator] (active)
3,CCCCOc1ccc(C(=O)CCN2CCCCC2)cc1,18.2% and 12.3%
4,COc1cc(-c2ccc(=O)[nH]n2)ccc1OC(F)F,-8.42%
5,CCCCOc1cc(C(=O)NCCN(CC)CC)c2ccccc2n1,13.7% and 13.1% and 14.9%
6,Cc1c(N(C)CS(=O)(=O)O)c(=O)n(-c2ccccc2)n1C,6.43%
7,C=C(CC)C(=O)c1ccc(OCC(=O)O)c(Cl)c1Cl,-11.1% and -7.79%
8,CC(=O)O[C@H]1C[C@@H]2CC[C@@H]3[C@H](CC[C@@]4(C)[C@H]3C[C@H]([N+]3(C)CCCCC3)[C@@H]4OC(C)=O)[C@@]2(C)C[C@@H]1[N+]1(C)CCCCC1,10.4%
9,CN1CCN(C(c2ccccc2)c2ccccc2)CC1,4.01%
10,OC(CCN1CCCCC1)(c1ccccc1)c1ccccc1,7.98% and -4.16%
11,CC(=O)N(O)CCCCCNC(=O)CCC(=O)N(O)CCCCCNC(=O)CCC(=O)N(O)CCCCCN,-6.04%
12,CN(C)CCOc1ccccc1Cc1ccccc1,16.9%
13,CC(=O)Oc1ccc(C(c2ccc(OC(C)=O)cc2)c2ccccn2)cc1,-26.3% and -21%
14,CCCn1c(=O)[nH]c(=O)c2[nH]cnc21,4.48%
15,CN1CCN(CCCN2c3ccccc3Sc3ccc(S(=O)(=O)N(C)C)cc32)CC1,16.8%
16,CCCCC(=O)O[C@]1(C(=O)CO)CC[C@H]2[C@@H]3CCC4=CC(=O)CC[C@]4(C)[C@H]3[C@@H](O)C[C@@]21C,5.88%
17,Cc1cc(=O)n(-c2ccccc2)n1C,3.67%
18,C[N+]1(CCCCC[N+]2(C)CCCC2)CCCC1,5.75%
19,Oc1cc(O)c2c(c1)O[C@H](c1ccc(O)c(O)c1)[C@H](O)C2,10.1% and 0.263%
20,CC(C)NC[C@@H](O)COc1cccc2ccccc12,7.5% and 12.8% and 4.83%
21,CNCCC=C1c2ccccc2CCc2ccccc21,15.1% and 18.2%
22,CCCCOc1ccc(OCCCN2CCOCC2)cc1,5.36% and -1.05%
23,COc1cccc2c1C(=O)c1c(O)c3c(c(O)c1C2=O)C[C@@](O)(C(C)=O)C[C@@H]3O[C@H]1C[C@H](N)[C@H](O)[C@H](C)O1,-116% (active)
24,COc1ccc(CCN2CCC(Nc3nc4ccccc4n3Cc3ccc(F)cc3)CC2)cc1,-6.26% and 6.64%
25,CN(C)CCCOc1nn(Cc2ccccc2)c2ccccc12,10.8%
26,CN(C(=O)CN(CCO)CC(=O)N(C)C(C)(C)Cc1ccccc1)C(C)(C)Cc1ccccc1,-21.6%
27,C1CCc2nnnn2CC1,8.91%
28,CC(O)(P(=O)(O)O)P(=O)(O)O,-1.23%
29,CC(=O)c1ccc2c(c1)N(CCCN1CCC(CCO)CC1)c1ccccc1S2,4.33%

# Same assay, conditions: ME-180 (cervical carcinoma) AP-1-bla reporter, EGF-induced, beta-lactamase ratio, 5 h; at 38 µM (top of the series)
row,SMILES,"activity change, negative = inhibition"
1,COc1cc(-c2ccc(=O)[nH]n2)ccc1OC(F)F,17.6%
2,Oc1ccc(O)cc1,-22.8%
3,CCCn1c(=O)[nH]c(=O)c2[nH]cnc21,4.71%
4,C[N+]1(CCCCC[N+]2(C)CCCC2)CCCC1,7.2%
5,Oc1cc(O)c2c(c1)O[C@H](c1ccc(O)c(O)c1)[C@H](O)C2,-5.09%
6,CC(C)NC[C@@H](O)COc1cccc2ccccc12,17.5% and 11.4%
7,CNCCC=C1c2ccccc2CCc2ccccc21,16.2%
8,C1CCc2nnnn2CC1,6.67%
9,COc1cc(NS(C)(=O)=O)ccc1Nc1c2ccccc2nc2ccccc12,-9.96%
